# Experimental data taken from PubChem BioAssay.
# Results filed as inconclusive are left out. Calls of active or inactive are those of the source.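 Rule for the calls, unless noted: active = cell viability at or below a set limit in both duplicate runs, the limit being the all-compound median minus 4 SD (cut at about 23% in these data, passing the limit was not always enough); inconclusive = no clear call, values can overlap the other calls; inactive = the rest.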
# Key:
# [1] = reducers of endogenous Her2 protein level, primary screen, SKBR3 breast tumor cells, AlphaScreen, ATP viability (AID 461;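 active = Her2 level under about 52% in both replicate screens, with viability over 70% of control, limit read from the data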;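 for Her2 level: lower value means less Her2 protein in the cells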;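 for viability: percent of carrier control wells set as 100% viability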); details: 18-24 h, measured here: SKBR3 viability, ATP luminescence, at 10 µM
# [2] = molecular target: Receptor tyrosine-protein kinase erbB-2 (Homo sapiens) (UniProt P04626); test: as above; details: 18-24 h, at 10 µM, stronger effect = lower value
# Receptor tyrosine-protein kinase erbB-2 (Homo sapiens), sequence (P04626 whole entry, looked up): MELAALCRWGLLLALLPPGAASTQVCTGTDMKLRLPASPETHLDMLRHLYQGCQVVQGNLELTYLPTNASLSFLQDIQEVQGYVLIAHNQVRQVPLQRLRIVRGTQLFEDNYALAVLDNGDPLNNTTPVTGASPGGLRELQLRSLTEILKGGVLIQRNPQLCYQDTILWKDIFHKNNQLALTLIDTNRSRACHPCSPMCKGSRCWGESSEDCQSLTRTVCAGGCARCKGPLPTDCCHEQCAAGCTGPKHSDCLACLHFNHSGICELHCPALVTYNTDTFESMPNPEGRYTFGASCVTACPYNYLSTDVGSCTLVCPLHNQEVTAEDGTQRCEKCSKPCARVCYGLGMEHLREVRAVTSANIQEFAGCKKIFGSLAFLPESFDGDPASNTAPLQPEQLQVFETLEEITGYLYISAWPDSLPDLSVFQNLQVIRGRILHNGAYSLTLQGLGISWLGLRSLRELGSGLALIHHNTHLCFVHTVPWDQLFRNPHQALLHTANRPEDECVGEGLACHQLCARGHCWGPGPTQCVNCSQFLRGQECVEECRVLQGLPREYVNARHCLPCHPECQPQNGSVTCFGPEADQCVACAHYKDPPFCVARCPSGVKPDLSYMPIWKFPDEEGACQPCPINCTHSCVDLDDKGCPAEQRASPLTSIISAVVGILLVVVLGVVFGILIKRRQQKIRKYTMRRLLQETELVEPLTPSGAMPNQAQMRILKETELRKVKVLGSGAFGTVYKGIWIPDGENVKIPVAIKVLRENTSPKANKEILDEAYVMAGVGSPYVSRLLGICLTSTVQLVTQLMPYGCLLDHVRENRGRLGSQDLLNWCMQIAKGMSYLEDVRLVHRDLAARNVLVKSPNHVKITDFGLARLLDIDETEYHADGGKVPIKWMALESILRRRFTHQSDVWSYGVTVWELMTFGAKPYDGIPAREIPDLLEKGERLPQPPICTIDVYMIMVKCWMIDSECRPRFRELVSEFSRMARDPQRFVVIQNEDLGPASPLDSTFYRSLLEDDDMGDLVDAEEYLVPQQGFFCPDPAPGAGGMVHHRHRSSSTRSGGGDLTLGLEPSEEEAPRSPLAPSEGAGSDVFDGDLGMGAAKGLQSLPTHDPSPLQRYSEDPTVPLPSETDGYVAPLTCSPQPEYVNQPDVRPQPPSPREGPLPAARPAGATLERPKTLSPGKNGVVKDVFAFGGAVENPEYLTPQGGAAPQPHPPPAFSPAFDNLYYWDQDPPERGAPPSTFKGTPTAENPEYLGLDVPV
# [3] = SK-BR-3 cell growth inhibitors, pilot screen, 24 h, human (AID 572;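 active = viability at or below 10% of carrier control in both of two separate runs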;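 note: compound exposure lasted between 18 and 24 h rather than exactly 24 h; 100% = carrier-treated control wells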); details: SK-BR-3 viability, CellTiter-Glo luminescence, at 10 µM, stronger effect = lower value
# [4] = HUVEC growth inhibition – cell-based, human, primary screen (AID 575;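 active = viability at or below 30% in both replicate assays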;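 note: 100% = median of untreated cell wells with 0.1% DMSO on each plate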); details: HUVEC proliferation, CellTiter-Glo luminescence, 72 h; at 10 µM; stronger effect = lower value
# [5] = growth inhibitors of H69AR lung tumor, primary screen, human, duplicate replicates (AID 580;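 active = viability at or under a set limit in both replicates, limit being median viability minus 3 SD, cut at about 48% in these data, passing the limit was not always enough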;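 note: 100% = mean luminescence of untreated wells and 0% = no signal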); details: H69AR lung tumor cells viability, ATP luminescence, 72 h; at 10 µM; stronger effect = lower value
# [6] = reversal of MRP1-mediated doxorubicin resistance, pilot screen, H69AR cells, doxorubicin co-treatment (AID 601;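 active = viability loss from added drug above about 55%, and viability with drug at most 40%, in both replicates, limit read from the data, passing the limit was not always enough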); details: CellTiter-Glo, 72 h, at 10 µM; for differential viability (reversal): stronger effect = higher value
# [7] = 384-well plate pilot, post-Golgi transport modulator project, inhibition of yeast transport mutant growth (AID 636; in the data active = inhibition above about 31%); details: absorbance 615 nm, about 18 h, stronger effect = higher value
# [8] = growth suppression of yeast trafficking mutant, preliminary HTS, modulators of trafficking downstream of Golgi apparatus project, 1536-format plate, OD 615 nm (AID 637; in the data active = inhibition above about 30%); details: yeast transport mutant growth, absorbance 615 nm, 18 h; stronger effect = higher value
# [9] = OD615 S. cerevisiae growth inhibition, permissive medium, pilot counter-assay, permissive growth control for S. cerevisiae lifespan shortening project (AID 705;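 active = growth inhibition above 25% in both replicates, a cutoff set 3 SD above the mean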); details: OD615, 24 h, at 10 µM, stronger effect = higher value
# [10] = Restrictive medium S. cerevisiae growth inhibition, OD615, pilot screen of yeast lifespan reduction project, restrictive growth control (AID 706;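 active = growth inhibition above a set limit, 3 SD over mean compound inhibition, in both replicates, cut at about 43% in these data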;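 note: modified DeaD lifespan yeast strain shifted to restrictive glucose medium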); details: OD615, 48 h, at 10 µM, stronger effect = higher value
# [11] = viability gain of MRP-1-high H69AR cells under doxorubicin, pilot screen, MRP-1 activator project, CellTiter-Glo, duplicate (AID 807;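 active = viability increase at or above a cutoff of the median across tested compounds plus 3 SD, cut at about 8.5% in these data, passing the limit was not always enough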;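 note: compound pretreatment 18-22 h then 72 h combined with doxorubicin; 0% = doxorubicin alone and 100% = vehicle without doxorubicin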); details: H69AR viability with doxorubicin, CellTiter-Glo luminescence; at 10 µM; stronger effect = higher value
# [12] = growth suppression of beta-catenin knockout HCT116, pilot screen, human colon tumor cells (AID 823); details: CellTiter-Glo, 60 h, at 10 µM, stronger effect = lower value;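 note: 0% = wells killed by 20 µM Hyamine and 100% = untreated DMSO cell wells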
# [13] = growth suppression of PTEN-deleted HCT116, pilot screen, cell-based, HCT116 clonal line, CellTiter-Glo (AID 824;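 active = viability at or below 27.92% in each of two runs, the all-compound median minus 4 SD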;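 note: 0% = 20 µM Hyamine control and 100% = vehicle cell control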); details: 60 h, at 10 µM, stronger effect = lower value
# [14] = inhibitors of the yeast RAM network, pilot screen, dse1pr::URA3 reporter, 5-FOA selection (AID 869;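 active = inhibition over a set limit, the all-compound mean plus 3 SD, in both replicate runs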;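 note: 0% = DMSO wells with no growth and 100% = 10 µM 1-NA-PP1 with full growth; RAM network block rescues cells from 5-FOA so hits raise OD615 growth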); details: S. cerevisiae dse1pr::URA3 5-FOA growth, OD615, 2 d; at 10 µM; stronger effect = higher value; strain carries analog-sensitive mutant Cbk1 kinase
# [15] = RAM signaling pathway blockade in yeast – S. cerevisiae, Pdr1DBD-CYC8 efflux-inhibited sensitized strain, primary screen (AID 1298;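 active = RAM network inhibition above 8.4% in each of two replicates, 3 SD over the compound average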;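 note: 0% = DMSO untreated cells without growth and 100% = 10 µM 1-NA-PP1 full growth; higher means more yeast growth rescued from 5-FOA killing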); details: S. cerevisiae cbk1-as DSE1-URA3 strain, 5-FOA growth OD615, 2 d; at 50 µM; stronger effect = higher value
# [16] = H69AR cells + 2 uM doxorubicin, measured here: viability with 2 uM doxorubicin, stronger effect = lower value
# [17] = H69AR cells, compound alone cytotoxicity
Structure (SMILES),viability [1] [%],Her2 level [2],viability [3],viability [4],viability [5],differential viability (reversal) ([6]; H69AR cells + 2 uM doxorubicin),"viability [6, 16] [%]","viability [6, 17] [%]",inhibition [7],inhibition [8],growth inhibition [9],growth inhibition [10],viability increase [11],viability [12],viability [13],inhibition [14],RAM network inhibition [15]
CCN(CC)C(=O)Cn1ncc2c1-c1ccccc1OC2,84.5,112% (inactive),84.5% (inactive),98.3% (inactive),100% (inactive),15.7% (inactive),84.7,100,-0.64% (inactive),1.33% (inactive),-13.3% (inactive),-11.6% (inactive),0.84% (inactive),105% (inactive),100% (inactive),2.26% (inactive),-2.31% (inactive)
Cc1ccccc1NC(=O)C1CCCN(S(=O)(=O)c2cnc[nH]2)C1 (stereo not given),85.5,108% (inactive),85.5% (inactive),95.8% (inactive),92.6% (inactive),1.39% (inactive),91.2,92.6,-3.87% (inactive),3.33% (inactive),-1.35% (inactive),0.61% (inactive),-2.13% (inactive),102% (inactive),101% (inactive),2.71% (inactive),2.9% (inactive)
COc1cccc(-n2c(SCC(=O)Nc3cc(C)on3)nc3c([nH]c4ccccc43)c2=O)c1,76,90.5% (inactive),76% (inactive),61.5% (inactive),66.4% (inactive),-16.2% (inactive),82.6,66.4,-4.53% (inactive),-0.67% (inactive),-3.05% (inactive),-0.53% (inactive),-4.78% (inactive),82% (inactive),73.8% (inactive),2.33% (inactive),1.62% (inactive)
CCSC1=C(C#N)C(c2ccccc2OC)CC(=O)N1 (stereo not given),92,97.5% (inactive),92% (inactive),86.3% (inactive),99.8% (inactive),6.97% (inactive),92.8,99.8,-1.73% (inactive),-2.33% (inactive),-3.36% (inactive),0.71% (inactive),0.28% (inactive),94.1% (inactive),91.6% (inactive),1.78% (inactive),1.8% (inactive)
CC(=O)c1ccc(OCC(O)CN2CCN(Cc3ccc4c(c3)OCO4)CC2)cc1 (stereo not given),102,102% (inactive),102% (inactive),101% (inactive),88.7% (inactive),-2.19% (inactive),90.8,88.7,-6.13% (inactive),2.5% (inactive),-5.95% (inactive),-5.68% (inactive),-0.65% (inactive),102% (inactive),92.4% (inactive),1.67% (inactive),1.31% (inactive)
CCc1cc2c(=O)c(-c3nc4ccccc4[nH]3)coc2c(CN2CCC(C)CC2)c1O,96,116% (inactive),96% (inactive),99.1% (inactive),82.6% (inactive),0.66% (inactive),82,82.6,-1.03% (inactive),1.83% (inactive),6.25% (inactive),18.5% (inactive),-2.14% (inactive),92.3% (inactive),85.6% (inactive),-0.2% (inactive),-2.41% (inactive)
O=C(OCN1C(=O)c2ccccc2C1=O)C1CCCCC1,82,97.5% (inactive),82% (inactive),87.3% (inactive),87.6% (inactive),-12.9% (inactive),100,87.6,3.08% (inactive),-7.17% (inactive),0.93% (inactive),-9.12% (inactive),-2.19% (inactive),90.2% (inactive),91% (inactive),1.03% (inactive),0.77% (inactive)
CC(Oc1ccccc1)C(=O)NC1CC(C)(C)NC(C)(C)C1 (stereo not given),92,92.5% (inactive),92% (inactive),79.8% (inactive),94% (inactive),2.97% (inactive),91,94,-2.69% (inactive),-1% (inactive),-11.8% (inactive),-2.76% (inactive),-3.63% (inactive),97.1% (inactive),96.9% (inactive),-0.135% (inactive),2.18% (inactive)
O=C(Nc1ccc2c(c1)OCCO2)c1cnc2n(c1=O)CCS2,85.5,80.5% (inactive),85.5% (inactive),105% (inactive),79.4% (inactive),0.765% (inactive),78.7,79.4,0.93% (inactive),-2.95% (inactive),-17.9% (inactive),2.96% (inactive),3.01% (inactive),106% (inactive),104% (inactive),1.6% (inactive),4.19% (inactive)
Cc1c(C(=O)NC2CC2)oc2ccc(S(=O)(=O)N3CCCCCC3)cc12,81.5,106% (inactive),81.5% (inactive),96.8% (inactive),83% (inactive),-14.2% (inactive),97.1,83,-0.81% (inactive),3.44% (inactive),-7.49% (inactive),6.7% (inactive),3.84% (inactive),92.9% (inactive),90.8% (inactive),0.26% (inactive),4.34% (inactive)
